MITF TRPM1 inh – inhibitors of MITF-driven TRPM1 promoter in melanoma cells | SK-MEL-5 TRPM1 promoter luciferase, 24 h | inhibition, % at 12.5 µM | hit rate 0.83% among 330,000 | AID 488899;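 active = mean inhibition across replicates of 60% or more, whatever share of single replicates reaches that level; inconclusive = some that reach 60%, reason not given; inactive = mean inhibition across replicates below 60%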
EWS-Fli block – blocks EWS/Fli oncoprotein-driven transcription | A673 NR0B1-luciferase reporter, viability-normalised | inhibition, % at 12.6 µM | hit rate 0.67% among 350,000;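 active = mean inhibition of at least 50% after viability correction, with every replicate also passing that limit; inconclusive = mean reaches 50% but only one of two replicates passes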;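 also: firefly luciferase signal divided by Alamar Blue viability fluorescence both relative to DMSO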
PGC1a acetyl inh – modulators of PGC1a acetylation; hit rate 0.17% among 350,000; U2OS PGC1a acetylation, AlphaScreen anti-acetyl-lysine; with virally co-expressed GCN5 acetyltransferase; inhibition, % at 15.6 µM;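 active = every replicate shows inhibition of at least 40%; inconclusive = mean inhibition at least 40% but some replicate below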;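 also: 0% = neutral control wells and 100% = positive control wells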
LMP1 NFkB inh – Epstein-Barr LMP1 NF-kappaB reporter inhibition. LMP1-induced NF-kappaB luciferase reporter cells, luminescence. AID 504558. hit rate 0.69% among 350,000. inhibition, % at 12.5 µM; in the data active = inhibition above about 41%; inconclusive = no clear call, values can overlap the other calls;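 also: 0% = neutral control wells and 100% = reference inhibitor control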
LGR2 antag – inhibitors of bursicon-induced Drosophila LGR2 receptor cAMP signaling; hit rate 0.35% among 380,000; inhibition, % at 9.99 µM; HEK293 LGR2, CRE-luciferase, bursicon-stimulated, 4 h;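 active = drop in luminescence signal, shown as inhibition above about 50% in the replicate tests, limit read from the data, passing the limit was not always enough; inconclusive = probably only some replicates passing the limit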;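 also: agonist challenge used bursicon conditioned medium at about half maximal strength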
PAX8 inh HTS – inhibitors of PAX8 transcriptional activity in RMG-I cells; inhibition, % at 12.6 µM; hit rate 1.2% among 360,000; RMG-I TPO-luciferase reporter, SteadyGlo, 24 h;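 active = mean replicate inhibition at least 60% with every replicate also reaching 60%; inconclusive = only one of the two criteria is met; inactive = mean below 60% and not all replicates reaching 60%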;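 also: luciferase light reporting Pax8 driven TPO promoter activity; plate controls were median of neutral control wells for no effect and mitoxantrone controls for full effect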
Active calls of the source: *; ? = inconclusive; / = no result given; ! = not active in a repeat. Only some compounds are listed: those with a hit (about 2.2% of all), similar ones and a draw of the others.

SMILES | MITF TRPM1 inh | EWS-Fli block | PGC1a acetyl inh | LMP1 NFkB inh | LGR2 antag | PAX8 inh HTS
Cc1noc(C)c1NC(=O)Nc1cccc2c1O[C@@H](CN(C)S(=O)(=O)c1cn(C)cn1)[C@@H](C)CN([C@@H](C)CO)C2=O | / | -3 | -4 | / | 17 | /
COc1ccc(S(=O)(=O)Nc2ccc3c(c2)C(=O)N([C@H](C)CO)C[C@@H](C)[C@H](CN(C)Cc2ccc(C(F)(F)F)cc2)OCCCC[C@@H](C)O3)cc1 | / | 24 | 3 | / | 18 | 22
COCc1nnc(NC(=O)c2ccc(S(=O)(=O)N3CCCc4ccccc43)cc2)o1 | -8 | 23 | / | -11 | 4 | 10
O=C(CSCc1nc2ccccc2[nH]1)Nc1ccccc1 | 28 | / | 2 | 59* | -17 | /
COc1ccc(NC(=O)Nc2ccc3c(c2)CC(=O)N([C@@H](C)CO)C[C@H](C)[C@H](CN(C)Cc2ccc(-c4ccccc4)cc2)O3)cc1 | / | 9 | -18 | / | -5 | 22
COc1ccc(C2C(C#N)=C(N)Oc3c2ccc2cccnc32)cc1OC (centres undefined) | 19 | 26 | 2 | 9 | -17 | 86*
CN(C)S(=O)(=O)c1ccc(-c2csc(N/N=C/c3ccc(O)cc3)n2)cc1 | 72* | 56* | -11 | -35 | 6 | 30
C[C@@H]1CCCCO[C@H](CN(C)Cc2ccc(C(F)(F)F)cc2)[C@H](C)CN([C@@H](C)CO)C(=O)c2cc(NS(=O)(=O)c3ccc(Cl)cc3)ccc2O1 | / | 27 | -6 | / | 11 | 105*
COC(=O)C[C@H]1CC[C@@H]2[C@@H](COc3ccc(NC(=O)Nc4cccc(Cl)c4)cc3C(=O)N2C)O1 | / | -9 | 2 | / | 31 | -2
C[C@@H]1CCCCO[C@@H](CN(C)S(=O)(=O)c2cccs2)[C@H](C)CN([C@@H](C)CO)C(=O)c2cc(NC(=O)C3CCCCC3)ccc2O1 | / | 9 | 1 | / | 15 | /
C[C@H](CO)N1C[C@H](C)[C@@H](CN(C)C(=O)NC2CCCCC2)Oc2ccc(NC(=O)Nc3ccc(F)cc3)cc2C1=O | / | -4 | 0 | / | 19 | -16
O=C(Nc1ccc2c(c1)OCCO2)c1coc2ccccc2c1=O | 73* | / | / | 18 | 14 | 1
Cc1ccsc1/C=C/c1ccc2ccccc2n1 | 14 | / | 0 | 70* | / | /
CN(C)C(=O)[C@@H]1[C@@H](CO)[C@@H]2Cn3c(ccc(C4=CCCCC4)c3=O)[C@@H]2N1Cc1ccc2c(c1)OCO2 | / | 0 | / | / | -12 | /
Cc1noc(C)c1S(=O)(=O)Nc1ccc2c(c1)C(=O)N([C@H](C)CO)C[C@@H](C)[C@@H](CN(C)S(=O)(=O)c1ccc(Cl)cc1)OCCCC[C@H](C)O2 | / | -4 | / | / | -14 | 70*
C[C@H]1CN([C@@H](C)CO)C(=O)CCCn2nncc2CO[C@@H]1CN(C)S(C)(=O)=O | / | 0 | -4 | / | 3 | 1
C[C@@H]1CCCCO[C@@H](CN(C)S(=O)(=O)c2ccc(F)cc2)[C@H](C)CN([C@H](C)CO)C(=O)c2cc(NS(=O)(=O)c3ccc(Cl)cc3)ccc2O1 | / | 16 | -11 | / | 14 | 86*
CCc1ccc(OCCNc2cc(N3CCNC(C)C3)ccc2[N+](=O)[O-])cc1 (centres undefined) | 79* | 32 | / | 5 | -20 | 18
CS(=O)(=O)c1ccc(C(=O)OCc2nnc(-c3ccc(Cl)cc3)o2)cc1[N+](=O)[O-] | 25 | / | -9 | -10 | / | /
N=c1sccn1CC(=O)Nc1ccccc1Sc1ccccc1 | -2 | 0 | 73* | -1 | 9 | 12
OC(CCCN1CCCCC1)(c1ccccc1)c1ccccc1 | -1 | 4 | 0 | 89* | -9 | -2
Cc1noc(C)c1S(=O)(=O)Nc1ccc2c(c1)C(=O)N([C@H](C)CO)C[C@H](C)[C@H](CN(C)Cc1ccc(C(=O)O)cc1)OCCCC[C@H](C)O2 | / | -8 | 0 | / | -6 | -2
CCCCNC(=O)/C(=C/c1ccccc1)NC(C)=O | 0 | -5 | -4 | 8 | / | 139*
CO[C@@H]1CC[C@H]2CCN(C)C(=O)C[C@@H](c3ccccc3)CN(C)C(=O)c3cccc(C#N)c3OC[C@H]1O2 | / | 0 | / | / | 10 | 24
COc1cccc(/C=C2\SC(=S)N(CCCC(=O)NC3=NCCS3)C2=O)c1 | 12 | / | -5 | 3 | -3 | /
SMILES | MITF TRPM1 inh | EWS-Fli block | PGC1a acetyl inh | LMP1 NFkB inh | LGR2 antag | PAX8 inh HTS
COc1cc(/C=N/Nc2nc3c(c(=O)n(C)c(=O)n3C)n2Cc2ccccc2)ccc1OC(=O)c1ccco1 | 0 | 32 | 4 | 6 | 51* | 48
O=C(Cc1ccccn1)N[C@@H]1C=C[C@H](CC(=O)N2CCCCC2)O[C@@H]1CO | / | 6 | 2 | / | -3 | 0
Nc1ncnc2c1nc(-c1ccccc1)n2C1OC(CO)C(O)C1O (centres undefined) | / | -4 | / | / | -2 | 5
Cc1ccc(-c2ccc3c(c2)O[C@H](CN(C)Cc2ccncc2)[C@H](C)CN([C@@H](C)CO)S3(=O)=O)cc1 | / | -4 | -20 | / | -12 | /
Cc1ccc(N=Nc2ccc3ccccc3c2O)cc1 | 21 | 55* | / | 4 | 30 | -26
O=C(c1ccccc1)N1CC2(C1)[C@@H](c1ccccc1)[C@H](CO)N2C(=O)CC1CC1 | / | / | / | / | -2 | /
COc1ccc(S(=O)(=O)N(C)C[C@@H]2OCCCC[C@H](C)Oc3ccc(NC(=O)Nc4ccc(F)cc4)cc3C(=O)N([C@H](C)CO)C[C@H]2C)cc1 | / | 19 | -27 | / | 17 | 67*
CCOC(=O)c1sc(NC(=O)c2ccccc2OC)nc1C | -21 | 86* | -1 | -12 | 12 | -75
CCOc1cccc(-c2c(C(=O)N/N=C(\C)c3ccncc3)nnn2-c2nonc2N)c1 | 2 | -6 | 3 | 4 | -4 | -14
COc1ccccc1-[n+]1c(C)cc(/C=C2\Sc3ccccc3N2C)cc1C | 93* | 39 | 9 | 52* | ? | 67*
O=[N+]([O-])c1ccc(-[n+]2ccc3ccccc3c2)c([N+](=O)[O-])c1 | 89* | 43 | / | 11 | -4 | 47
C[C@H]1CCCCO[C@H](CN(C)Cc2ccc(Cl)c(Cl)c2)[C@@H](C)CN([C@@H](C)CO)C(=O)c2cc(NC(=O)c3ccccc3)ccc2O1 | / | 13 | 12 | / | -20 | 67*
C[C@H](CO)N1C[C@H](C)[C@@H](CN(C)S(=O)(=O)c2cccs2)OCCCC[C@H](C)Oc2ccc(NC(=O)C3CCCCC3)cc2C1=O | / | 7 | 2 | / | 14 | /
Cc1ccc(-c2ccc3c(c2)O[C@H](CN(C)Cc2ccncc2)[C@@H](C)CN([C@H](C)CO)S3(=O)=O)cc1 | / | 72* | -18 | / | -6 | /
O=C(Cc1cccnc1)N[C@H]1CC[C@H](CCNS(=O)(=O)c2ccccc2Cl)O[C@H]1CO | / | / | 2 | / | 5 | /
CO[C@@]12[C@H](COC(N)=O)C3=C(C(=O)C(C)=C(N)C3=O)N1C[C@@H]1N[C@@H]12 | 4 | -4 | 5 | 5 | 11 | 13
O=C(C[C@H]1CC[C@@H](NC(=O)c2cccc(F)c2)[C@H](CO)O1)NCCN1CCCC1 | / | -40 | 9 | / | 25 | -8
CCOC(=O)c1sc(NC(=O)c2ccc3ncsc3c2)nc1C | / | 87* | 11 | -22 | -28 | 33

Screens deposited in PubChem by Broad Institute.
